Screens: PubChem BioAssay, National Center for Advancing Translational Sciences (NCATS)
Gal4-VP16 FLuc: counter-screen for ROR gamma inhibitors: Gal4-VP16 reporter; Drosophila S2 Gal4-VP16 UAS-luciferase, luminescence, 20 h; Potency, µM (highest dose often 53.6 µM), for the others: at the highest dose activity, negative = inhibition, actives largely listed as inhibitors; 310,000 tested, 3.5% active;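 also: Gal4-VP16 expression switched on by copper sulfate through the metallothionein promoter; nearly all actives have a fitted effect of over 50% in size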
ELG1 repair inh: ELG1-dependent DNA repair inhibition; HEK293T ELG1-luciferase reporter, luminescence, 16 h; DNA damage induced by 5-fluorouridine; Potency, µM (top dose mostly 46.1 µM), inactives show top-dose activity change, negative = inhibition, actives largely listed as inhibitors; 330,000 tested, 2.3% active; AID 504467; also: nearly all actives have a fitted effect of over 55% in size
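Overnight (16 hr) co-exposure of 2,000 cells/well to 5-fluorouridine and compound at 37 °C preceded detection. Luciferase was quantified via ONE-Glo luminescence; loss of signal denotes inhibition.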
ALOX12 inh: inhibitors of human 12S-lipoxygenase ALOX12; purified 12hLO, xylenol orange hydroperoxide absorbance; Potency, µM (titrated, usually from 108 µM), for the others: at the highest dose activity change, negative = inhibition, hits mostly inhibitors; 580,000 tested, 1.1% active
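Purified human 12hLO (150 nM final) in 25 mM Hepes, 0.01% Triton X-100, pH 7.0 was preincubated 15 min at room temperature with compound. Then 40 uM arachidonic acid was added, 30 min. Hydroperoxide was read by Fe-XO absorbance ratio 573/405 nm.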
DT40 TDP1 CPT: growth inhibition of DT40 Tdp1-/-;hTDP1 cells with camptothecin (screen for TDP1 inhibitors). chicken DT40 Tdp1-/-;hTDP1 cells + 20 nM CPT, ATP luminescence, 48 h. Potency, µM (doses to about 46.2 µM), without a hit: at the top dose activity change, negative = growth inhibition, hits mostly inhibitors. 420,000 tested, 12% active; also: nearly all actives have a fitted effect of over 55% in size
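Cell growth measured by CellTiter-Glo luminescence after a minimum 48 h, 37 C compound exposure with 20 nM CPT in Tdp1-knockout DT40 cells stably expressing hTDP1, seeded 400/well; qHTS titration format.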
RORgamma inh: blocks mouse ROR gamma transcriptional activity. Potency, µM (series often up to 53.6 µM), inactives show at the top dose activity change, negative = inhibition, most hits filed as inhibitors. P51450. 310,000 tested, 5.4% active. Drosophila S2 Gal4-RORgamma UAS-luciferase reporter, 20 h; also: nearly all actives have a fitted effect of over 60% in size
Target sequence (P51450 whole entry, looked up, the tested form may be a part): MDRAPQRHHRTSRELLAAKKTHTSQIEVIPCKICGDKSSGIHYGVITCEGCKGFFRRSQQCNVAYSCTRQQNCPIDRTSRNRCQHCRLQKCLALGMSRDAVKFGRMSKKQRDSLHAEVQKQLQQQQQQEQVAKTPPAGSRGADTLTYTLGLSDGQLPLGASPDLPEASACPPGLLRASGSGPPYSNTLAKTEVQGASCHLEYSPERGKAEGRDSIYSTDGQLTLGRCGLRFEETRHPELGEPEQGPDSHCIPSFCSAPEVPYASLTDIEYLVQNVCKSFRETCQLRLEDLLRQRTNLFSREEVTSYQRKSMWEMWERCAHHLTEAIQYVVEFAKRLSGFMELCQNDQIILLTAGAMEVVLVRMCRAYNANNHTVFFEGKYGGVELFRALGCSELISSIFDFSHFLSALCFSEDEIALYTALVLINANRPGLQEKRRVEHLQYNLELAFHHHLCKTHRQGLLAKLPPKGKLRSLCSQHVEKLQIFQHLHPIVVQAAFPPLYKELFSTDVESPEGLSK
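Stable Schneider cell line, Gal4 DNA-binding domain fused to ROR gamma, UAS-luciferase. Cmpd 1 hr RT → CuSO4 700 uM final → 20 hr RT → luciferase reagent 10 min → luminescence.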
DT40 TDP1 no CPT: qHTS for Inhibitors of human tyrosyl-DNA phosphodiesterase 1 (TDP1): qHTS in cells in absence of CPT. DT40 Tdp1-/- hTDP1 cells, no CPT, ATP luminescence, 48 h. Potency, µM (highest dose often 46.2 µM), inactives show at the highest dose activity change, negative = growth inhibition, most hits filed as inhibitors. 420,000 tested, 15% active; also: nearly all actives have a fitted effect of over 55% in size
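Stably hTDP1-transfected Tdp1-null chicken DT40 cells were treated with library compounds minus camptothecin and grown for at least 48 hr at 37 °C, after which cellular ATP was quantified by luminescence.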
The depositor's hits bear a star; ? = inconclusive; / = not tested or not shown; [ ] = another dose, or the depositor's remark. In the library only some 15% were active in any assay of this set; here they are far more common. Calls follow the shape of the dose curve; as a rule, active = well fitted curve in the direction sought with a large enough effect; inconclusive = small, poorly fitted or top-dose-only effect, or another doubt; inactive = no such curve, though single readings can be large; an effect the other way counts as inactive or inconclusive. % is scaled to controls: 0 for no effect and ±100 for the full control effect; potency is read from the fitted curve at half-maximal effect.

SMILES	Gal4-VP16 FLuc	ELG1 repair inh	ALOX12 inh	DT40 TDP1 CPT	RORgamma inh	DT40 TDP1 no CPT
N#Cc1ccc(OCC(O)CN2CCC(C(O)(c3ccccc3)c3ccccc3)CC2)cc1 (stereo not drawn)	-5.3%	-1.3%	16.0%	20.6µM*	-2.8%	?
Cc1ccn2c(NC3CCCCC3)c(-c3ccc(C)o3)nc2c1	/	/	/	15.8µM*	/	11.2µM*
COc1ccc(NC(=O)c2cccc3c(-c4ccc(OC)cc4C)coc23)cc1	/	/	-17.0%	?	/	?
CC(C)C[C@H](NC(=O)c1nc[nH]c1C(=O)N(C)Cc1ccccc1)C(=O)OCc1ccccc1	3.55µM*	9.2%	10.9%	?	-10.9%	?
Cc1ccc(C(=O)N/C(=C\c2ccccc2F)c2nc(=S)[nH][nH]2)cc1	-15.4%	?	?	20.6µM*	-44.1%	?
CCCC(NC(C)C(=O)O)C(=O)OCC (stereo not drawn)	/	/	-13.1%	/	/	/
CNC(=O)N1CCC(C2CCN(C3CCSCC3)C2)CC1 (stereo not drawn)	/	/	81.6%	/	/	/
CCOc1cc(=O)n2c(c1C(=O)Nc1cc(Cl)ccc1OC)CCCC2	/	/	31.1%	/	/	/
Cc1ccc(S(=O)(=O)N(CC(=O)NCc2ccco2)Cc2ccc(F)cc2)cc1	3.9%	-16.0%	-55.6%	-15.4%	?	-19.2%
COC(=O)c1ccc(NC(=O)Nc2ccc(F)cc2F)cc1	-9.2%	?	-4.6%	8.2µM*	-3.8%	6.51µM*
CC(C(=O)N1CCc2ccccc21)N1CCN(S(=O)(=O)c2cccc(C(F)(F)F)c2)CC1 (stereo not drawn)	/	-4.0%	8.7%	?	/	13µM*
CCc1nc2c(c(-c3ccc(Cl)cc3)n1)CCN([S+](=O)([O-])c1ccccc1)CC2	/	/	40.6%	/	/	/
Cc1ccc2nc3n(c(=O)c2c1)-c1cc2ccccc2cc1C(=O)NC3Cc1ccccc1 (stereo not drawn)	/	/	8.1%	23.1µM*	/	16.4µM*
Cc1ccc(OCc2cc(C(=O)N(C)Cc3cnn(-c4ccccc4C)c3)no2)cn1	?	?	9.2%	11.6µM*	?	18.4µM*
CCc1cc2ccc(OC)cc2nc1SCC(=O)N1CCN(C(=O)c2ccco2)CC1	1.7%	20.6µM*	-7.4%	?	18.1%	-22.4%
CSc1cccc(NC(=O)C2CCN(C(=O)c3ccccc3C)CC2)c1	-4.3%	-20.0%	0.2%	18.4µM*	25.1%	20.6µM*
COc1cccc(N2CCN(S(=O)(=O)c3ccc(-c4cnc(C5CC5)o4)cc3)CC2)c1	-20.9%	-1.8%	5.5%	-20.4%	?	-0.3%
CC(C)(C)C(=O)Nc1cccc(NCC(=O)NC2(C#N)CCCC2)c1	/	/	2.0%	/	/	/
O=C(O)C(c1c[nH]c2cc(Cl)ccc12)N1CCN(Cc2ccccn2)CC1 (stereo not drawn)	/	/	-0.6%	/	/	/
Cc1ccc(C)c(CN2C(=O)c3ccccc3S(=O)(=O)c3ccc(C(=O)N4CCN(Cc5ccccc5)CC4)cc32)c1	/	/	-1.6%	6.51µM*	/	6.51µM*
CCN(CC)CCCNC(=O)c1cc2c(-c3cccc(OC)c3)nn(C)c2s1	0.4%	?	0.0%	?	-10.9%	14.6µM*
COCCN1C(=O)[C@H]2CN(Cc3cccc(OC(F)(F)F)c3)C[C@H]2C1=O	/	/	4.1%	/	/	/
Cc1c(C(=O)OCC2CCCCC2)[nH]c2c1C(=O)CC(c1ccc(F)cc1)C2 (stereo not drawn)	/	/	-7.3%	?	/	?
Cc1c2ccccc2cc(Cc2ccccc2)[n+]1C	-0.3%	-11.8%	5.62µM*	23.1µM*	22.7%	13µM*
CCc1nc2ccc(C(=O)NCc3cccs3)cn2c1N(CCC(C)C)CCN(C)C	/	/	8.9%	?	/	?
SMILES	Gal4-VP16 FLuc	ELG1 repair inh	ALOX12 inh	DT40 TDP1 CPT	RORgamma inh	DT40 TDP1 no CPT
O=C(/C=C/c1ccc(OCc2ccccc2)c(OCc2ccccc2)c1)c1cccnc1	1.7%	23.4%	10.8%	?	20.1%	11.6µM*
CC(=O)c1cccc(NC(=S)NCc2ccco2)c1	0.6%	2.8%	0.0%	-19.3%	-3.6%	-28.6%
CCC1CCCCN1C(=O)COC(=O)c1cccc2c(=O)c(C)c(-c3ccccc3)oc12 (stereo not drawn)	/	/	92.0%	/	/	/
CCCNC(=O)NC(C)(C)C(=O)O	/	/	-13.8%	/	/	/
CCCNC(=O)[C@@H]1Cc2cn(Cc3ccncc3)c3cccc(c23)[C@H](CC(C)C)N1	/	/	0.4%[176 µM]	/	/	/
COc1cccc(-c2nn(C)c3sc(C(=O)NCc4ccco4)cc23)c1	0.5%	?	?	20.6µM*	24.2%	-27.3%
CC(C)N=C(NS(=O)(=O)c1ccccc1)C(Cl)(Cl)Cl	?	5.17µM*	-5.5%	2.91µM*	7.08µM*	2.91µM*
COc1ccc(C(=O)N2CC3(Cc4ccccc4N([S+](C)(=O)[O-])C3)C2)cc1	/	/	-0.4%	/	/	/
CNC(=O)c1cc(C)c(-c2ccccc2)s1	4.4%[0.365 µM]	?	-3.5%	?	35.7%	20.6µM*
N#Cc1ncc(Cc2ccccc2)nc1C#N	14.1µM*	-5.5%	-4.1%	?	18.6%[1.91 µM]	?
CC1(C)COCN1S(=O)(=O)c1ccc(C(=O)Nc2nnc(-c3ccc(Cl)s3)o2)cc1	0.126µM*	?	/	3.98µM*	0.112µM*	4.47µM*
CN(C)CCCn1cnc2c(c1=N)C(c1ccccc1)c1ccc3ccccc3c1O2 (stereo not drawn)	?	?	?	6.51µM*	17.8µM*	?
CCOc1ccc2nc(NC(=O)c3cnccn3)sc2c1	?	?	5.1%	23.1µM*	1.58µM*	23.1µM*
Cc1c(C)c2ccc(OCC(=O)NCCc3ccc(S(N)(=O)=O)cc3)c(C)c2oc1=O	/	/	-48.4%	/	/	/
CCOC(=O)C1(Cc2ccccc2F)CCCN(C(=O)c2ccc3ncccc3c2)C1 (stereo not drawn)	/	/	35.0%	/	/	/
Cc1cc(N2CCN(C(=O)c3ccco3)CC2)n2ncnc2n1	-11.6%	11.5%	0.0%	-3.8%	-8.9%	-7.3%
CCCC[C@@H]1CNCCN1CC1(c2ccccc2)CC1	/	10.6%	16.1%	11.6µM*	/	11.6µM*
CCOC(=O)c1ccc(NC(=O)Nc2nncs2)cc1	/	/	8.8%	0.0184µM*	/	0.0065µM*
CNC(=S)N/N=C/c1ccccc1[N+](=O)[O-]	/	/	26.2%	/	/	/
O=[N+]([O-])c1ccc(O)c(/C=N/Nc2nn[nH]n2)c1	1.3%	-13.8%	0.1%	-22.9%	?	2.0%
